Measurements published in the supplement of paper PMC6555819.

tested on: RARb homodimer (NR concentration 270 nM); assay: PBM binding z-score (relative to random genomic background probes); higher = stronger binding; sequences stand for … in GC…GCGATTGACAGCGTAGAATGAAGG
Method in brief: (§1)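 Regression normalization was applied to scanned fluorescence from custom Agilent 4×180K protein-binding microarrays. Before scanning, arrays were incubated 1 h with ligand-free nuclear receptor dimers, and binding was detected with antibodies against each partner (one per run). Binding z-scores use the random background probes as reference.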

Row | Sequence | PBM binding z-score
1 | CCTAGCAGGCGAGGGTCACTCAAGCATTTCGCTT | 2.36
2 | CAAACTAGGTCACAGAGGGCAAAGTCCGTGCGTA | 4.14
3 | CCTTACGGGTCACGGGGTTATAGCACGACGAGCG | 3.7
4 | ATCGAAAGGTCGAGTTGAGTATAGAGAAAGGGAA | 2.39
5 | CCTTCTGGGCCATTCAGAGGTCATTGATCATATG | 4.13
6 | ATCGAAAAGTCGAAGGTGAGTATACCCACCCGAA | -0.251
7 | CCTACTGGGCCATTCAGAGGTTATTGATCATATG | 1.19
8 | ATATGTAGGTTAGCGTCATTCAGAAAGTAGGGAA | 0.285
9 | TCATATAGGTCAAAGGTGAAAGTCGGTGTGGTAA | 4.1
10 | ATCGAACGGTCGACGAGGTGAGTATACACCGTTT | 0.461
11 | TAGCCTAGGTCAAGCGGGCCAGTATAGTGTCGGC | 3.29
12 | ACTAGTTGGTCACCTGAGGTCACACACAATTCGG | 4.6
13 | CCTGGCAGGCCAGGGTCACTCAAGCATTTCGCTT | 2.66
14 | CCTACTGGGGCACGAAAGGTCATTGATTCAGTGA | 4.81
15 | TAGCATAGGTCATGCGGGCCAGTATAGTGTCGGC | 3.46
16 | GATAGTTGGTCAGTAAAAGGTCACACACCGGTCG | 5.36
17 | CAAAGTAGGTCAAGAGGTCAAAGTCCGCTTCCCG | 5.78
18 | CGTCCAACGTCAGCAGGTCAGTGAAAGCGACGTG | 1.92
19 | CAAACTAGGTCACAGAGGTCAAAGTTCGTGCGTA | 5.64
20 | CAAACTAGGTCACGAAAGGTCAAAGCCGAATGAC | 5.98

Row | Sequence | PBM binding z-score
21 | CCTACTGTGCCATTCAGAGGTCATTGATCATATG | 4.39
22 | TGAATGACGTTAAAGATCAGGGAACGTGGCGTCG | -0.807
23 | TCTAGCTGGTCAAAGGTCACACACTCGAAATGCG | 5.13
24 | ATCGAAAGGTCGACGAGGTGAGTATGCACCGTTT | 3.07
25 | CGAACTAAGTCAAAGGACAGTGAAAGGCGACGTA | 1.11
26 | ATCGAAAGGTCGAAGGTCAGTATACCCACCCGAA | 4.11
27 | ATATGCAGGTTATCGGGTCATTCAGTTTGCGCAT | 2.95
28 | TCTTGTAGGTCAAAGGTTAAGAAAGCCGAAGCCT | 3.84
29 | GATACACGGTCAAGGCCAGAGTACGCGTATTGAT | 1.73
30 | CCTACTGGGCCAAAAAGGTAATTGATGCCGATAA | -0.363
31 | AGTAGCAGGCCAAGGGTCACTCAAGATTAGTCCG | 3.98
32 | CAAACTAGGTCACAGAGGTTAAAGTCCGTGCGTA | 4.34
33 | ATATGTAGGTTACGTCCGGGTCATTCAGGCTATG | 3.02
34 | CAAACTAGGTCACAGAGGTCAAACTCCGTGCGTA | 5.75
35 | TGAATGAAGTTAAAGATCAGGGAACGTGGCGTCG | -1
36 | CGTCAAAGTTCAAGGCAACGTAACAGAAAGCAGC | 3.41
37 | CCGACTGGGGCAAAGGTTACCATGCTCAGTACGA | 2.01
38 | TTACCAAGGTGAAAGGTCGGTGATGCACGCCTTG | 2.16
39 | TGAATGAGGTTAAAGGTCAGGGAACGTGGCGTCG | 4.57

tested on: RARg:RXRa (NR concentration 270 nM, RXRa partner concentration 90 nM); assay: as above
Method in brief: as §1

Row | Sequence | PBM binding z-score
40 | CCTAGCAGGCGAGGGTCACTCAAGCATTTCGCTT | 2.77
41 | CAAACTAGGTCACAGAGGGCAAAGTCCGTGCGTA | 5.05
42 | CCTTACGGGTCACGGGGTTATAGCACGACGAGCG | 6.74
43 | ATCGAAAGGTCGAGTTGAGTATAGAGAAAGGGAA | 4.11
44 | CCTTCTGGGCCATTCAGAGGTCATTGATCATATG | 4.56
45 | ATCGAAAAGTCGAAGGTGAGTATACCCACCCGAA | 0.436
46 | CCTACTGGGCCATTCAGAGGTTATTGATCATATG | 1.1
47 | ATATGTAGGTTAGCGTCATTCAGAAAGTAGGGAA | 0.435
48 | TCATATAGGTCAAAGGTGAAAGTCGGTGTGGTAA | 7.06
49 | ATCGAACGGTCGACGAGGTGAGTATACACCGTTT | 0.635
50 | TAGCCTAGGTCAAGCGGGCCAGTATAGTGTCGGC | 4.34
51 | ACTAGTTGGTCACCTGAGGTCACACACAATTCGG | 4.66
52 | CCTGGCAGGCCAGGGTCACTCAAGCATTTCGCTT | 3.49
53 | CCTACTGGGGCACGAAAGGTCATTGATTCAGTGA | 4.75
54 | TAGCATAGGTCATGCGGGCCAGTATAGTGTCGGC | 4.99
55 | GATAGTTGGTCAGTAAAAGGTCACACACCGGTCG | 5.32
56 | CAAAGTAGGTCAAGAGGTCAAAGTCCGCTTCCCG | 8.31
57 | CGTCCAACGTCAGCAGGTCAGTGAAAGCGACGTG | 0.905
58 | CAAACTAGGTCACAGAGGTCAAAGTTCGTGCGTA | 7.52
59 | CAAACTAGGTCACGAAAGGTCAAAGCCGAATGAC | 8.01

Row | Sequence | PBM binding z-score
60 | CCTACTGTGCCATTCAGAGGTCATTGATCATATG | 4.2
61 | TGAATGACGTTAAAGATCAGGGAACGTGGCGTCG | 0.00646
62 | TCTAGCTGGTCAAAGGTCACACACTCGAAATGCG | 7.3
63 | ATCGAAAGGTCGACGAGGTGAGTATGCACCGTTT | 4.29
64 | CGAACTAAGTCAAAGGACAGTGAAAGGCGACGTA | 0.597
65 | ATCGAAAGGTCGAAGGTCAGTATACCCACCCGAA | 6.01
66 | ATATGCAGGTTATCGGGTCATTCAGTTTGCGCAT | 3.29
67 | TCTTGTAGGTCAAAGGTTAAGAAAGCCGAAGCCT | 7.23
68 | GATACACGGTCAAGGCCAGAGTACGCGTATTGAT | 1.54
69 | CCTACTGGGCCAAAAAGGTAATTGATGCCGATAA | 0.0737
70 | AGTAGCAGGCCAAGGGTCACTCAAGATTAGTCCG | 4.29
71 | CAAACTAGGTCACAGAGGTTAAAGTCCGTGCGTA | 5.36
72 | ATATGTAGGTTACGTCCGGGTCATTCAGGCTATG | 4.03
73 | CAAACTAGGTCACAGAGGTCAAACTCCGTGCGTA | 7.7
74 | TGAATGAAGTTAAAGATCAGGGAACGTGGCGTCG | -0.156
75 | CGTCAAAGTTCAAGGCAACGTAACAGAAAGCAGC | 5.02
76 | CCGACTGGGGCAAAGGTTACCATGCTCAGTACGA | 3.66
77 | TTACCAAGGTGAAAGGTCGGTGATGCACGCCTTG | 3.18
78 | TGAATGAGGTTAAAGGTCAGGGAACGTGGCGTCG | 7.13
